# Results reported in PubChem BioAssay (NCI).
# The panel holds about 83,000 compounds, 20% with a hit somewhere; the sample as a whole holds those more often.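 96-well plates, one dose, 48 hours. Percent growth reported; active if below 10.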 Unmarked numbers belong to inactive results. Active and inactive are the calls of the source.
# Test system: OVCAR-3 ovarian
# Experiment: NCI-60 one-dose screen, 48 h (100 = growth as untreated, 0 = no growth, -100 = all killed)
# Settings: 10 µM unless noted
# Procedure: Growth inhibition of the OVCAR-3 human tumor cell line is measured as a screen for anti-cancer activity. Cells are grown in 96 well plates and exposed to the test compound for 48 hours. Compounds are tested at a single concentration, which is 10^-5 M for most compounds. The reported endpoint is percent growth (GI% or GIPRCNT), where numbers from 0 - 100% represent growth inhibition, and numbers from -100% - 0 represent cell death. For example, a value of 40 represents 60% growth inhibition. A value of 0 means no net growth occurred over the course of the experiment. A value of -40 indicates 40% of cells at the beginning of the experiment died by the end of the experiment. A value of -100 means all cells are dead at the end of the experiment.
# NCI-60 Human Tumor Cell Lines Screen was performed using the standard one-dose NCI protocol, which is described in more detail at https://dtp.cancer.gov/discovery_development/nci-60/default.htm.
# Compounds with GIPRCNT values below 10 were considered active. Activity score was based on GIPRCNT using the following formula: […]
# Score is 0 for GIPRCNT values of 100 or above, 50 for GIPRCNT values of 0, and 100 for GIPRCNT values of -100.
row,SMILES,growth
1,C=C1C(=O)O[C@H]2[C@H]1CC/C(Cn1cc(-c3cccc(Cl)c3)nn1)=C\CC[C@@]1(C)O[C@@H]21,-92.8% (active)
2,ClC(Cl)c1nc(-c2ccccc2)nc2cc(-c3ccccc3)nn12,-9.5% (active)
3,CCCCCCCC/C=C/CCCCCCCC1=NC(C)(C)CN1C(C)(C)CO,55.4%
4,O=C(c1ccccc1)C1OC1c1ccc([N+](=O)[O-])cc1 (stereo not given),59.7%
5,O=C(Oc1ccccc1[N+](=O)[O-])C1CCCN1C(=O)OCc1ccccc1 (stereo not given),110%
6,N#Cc1ccc(N2Cc3ccccc3OC3=C2C(=O)c2c(O)ccc(O)c2C3=O)cc1,-93.2% (active)
7,C=COC(=O)CCCCCCCCC,120%
8,COc1ccc2[nH]c(C(=O)OCc3ccc4c(Cl)cc(Cl)c(O)c4n3)cc2c1,-90% (active)
9,Cc1ccc2nc(-c3cc4c([nH]c5ccccc54)c(-c4ccc(F)c(F)c4)n3)[nH]c2c1,96.7%
10,CCc1cnc(=S)n(-c2ccccc2)c1,98.5%
11,O=C1/C(=C/c2ccc(Cl)cc2)CN(Cc2cn(CCNc3ccnc4cc(Cl)ccc34)nn2)C/C1=C\c1ccc(Cl)cc1,-100% (active)
12,CCCCOc1ccc(/C=C2/SC(N3CCOCC3)=NC2=O)cc1OCC,115%
13,COc1ccc(-c2cc(-c3ccccc3)nc(SCCCC(=O)NO)n2)cc1OC,-22.7% (active)
14,CCOC(=O)c1cn2c3c(cccc3c1=O)C(=O)/C(=C/c1cccc(Cl)c1Cl)C2,113%
15,CN(C)c1cccc2c(S(=O)(=O)/N=C(\N)Nc3nc4ccccc4s3)cccc12,8.44% (active)
16,CCCCN(CCCC)c1ccc(C(=N)c2ccc(N(CCCC)CCCC)cc2)cc1,-99.2% (active)
17,O=C1/C(=C/c2ccccc2)CN(C(=O)CCN2CCC(=NO)CC2)C/C1=C\c1ccccc1,-27% (active)
18,CC(=O)Nc1nc(N)nc(NC(C)=O)c1N=O,99.7%
19,NC(=O)c1c(NC(=S)Nc2ccc(OC(F)(F)F)cc2)sc2c1CCC1(C2)OCCO1,109%
20,O=C(CSC1CCc2ccccc21)N/N=C/c1ccccc1O (stereo not given),20.6%

row,SMILES,growth
1,Cc1cc(N/N=C/c2nc(-c3ccccc3)oc2C)c2cc(Br)ccc2n1,109%
2,CCOC(=O)/C(C#N)=C1/C(=O)Nc2ccccc21,134%
3,COc1cccc(/C=C2\Oc3cc(OCCCN4CCCC4)ccc3C2=O)c1OC,99%
4,NC1=NC(SCc2ccccc2CCl)c2ncn(Cc3ccccc3CCl)c2N1 (stereo not given),2.22% (active)
5,C=C1CCC2C(C)(CO)C(O)CCC2(C)C1CC(NCc1ccccc1)C1=CCOC1=O (stereo not given),105%
6,COc1cc(-c2nn(C(=O)NS(=O)(=O)c3ccccc3)cc2-c2ccncc2)ccc1Cl,106%
7,COc1ccc(-c2nc3sc(-c4cc(OC)c(OC)c(OC)c4)nn3c2/C=C2/C(=O)Nc3ccc(F)cc32)cc1,-60.9% (active)
8,COc1cc2c(cc1OCCCN1CCN(CCCn3c4ccccc4c4ccccc43)CC1)N=C[C@@H]1CCCN1C2=O,-91.1% (active)
9,O=C(Nc1cccc(-n2cc(-c3ccncc3)c(-c3ccc(Cl)c(O)c3)n2)c1)Nc1cccc(C(F)(F)F)c1,0.81% (active)
10,Cc1ccc(C(=O)C2=Cc3cc4ccccc4n3Cc3cnnn32)cc1,109%
11,COc1cc(NC(N)=NCCC(C)(C)c2ccc(C(F)(F)F)cc2)ncc1C#N,24%
12,COc1ccc(-c2ccc(C)n2-c2ccc(-c3nc4ccccc4s3)cc2)cc1,107%
13,C=C[C@@H]1C[C@@H]2Cc3ccccc3N1O2,121%
14,COc1ccc(-c2cnnn2-c2nonc2-n2cccc2)cc1OC,30.2%
15,COC(=O)c1nc(-c2ccccc2)oc1S(=O)(=O)N1CCN(c2cccc(Cl)c2)CC1,69.2%
16,CCCN=C1NC(=O)/C(=C/c2nc(-c3ccc(OC)cc3)n3ccccc23)S1,61.9%
17,C=C1C(=O)O[C@@H]2[C@@H]3O[C@@](C)(CC/C=C(\C)CCC[C@@H]2C)[C@H](O)C[C@@H]13,13.9%
18,N[C@H]1CN(C(=O)c2cc3cc(Br)c(F)c(F)c3[nH]2)C[C@@H]1O,102%
19,CN(C)c1nc2c(N)ncnc2n1C1OC(CO)C(O)C1O (stereo not given),108%
20,CC(C)(C)n1cc(-c2ccnc(NCCCNS(=O)(=O)c3ccc(Br)cc3)c2)c(-c2cccc(O)c2)n1,42.8%
